A number with no mark means an inactive call. Records with an inconclusive call do not appear. Calls of active or inactive are those of the source. Unless noted, calls come from the whole dose curve; as a rule, active = well fitted curve in either direction with a large enough effect (not every such curve was filed as active); inconclusive = small, poorly fitted or top-dose-only effect, or another doubt; inactive = flat fitted curve, though single readings scatter.

The nature of test [1]: AP1 Signaling Pathway (AID 357).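 Note: ME-180 reporter cells stimulated with EGF at its EC50 level; % is set by controls: 0 for no effect and ±100 for the full control effect.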 Conditions: ME-180 (cervical carcinoma) AP-1-bla reporter, EGF-induced, beta-lactamase ratio, 5 h; at 7.69 µM (top of the series) unless noted. The procedure, abridged: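 Modulation of EGF-driven AP-1 transcription was assessed with a beta-lactamase reporter in ME-180 cells. Compound and EC50 EGF were co-incubated 5 hours at 37 °C before 2.5-hour CCF4 loading at room temperature and dual-emission reading.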

Test [2] can be described thus: NFAT Signaling Pathway (AID 444).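 Note: carbachol stimulus at about its EC50 of 1 µM final; % is set by controls: 0 for no effect and ±100 for the full control effect.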 Conditions: Jurkat NFAT-bla M1, carbachol, beta-lactamase ratio, 5 h; at 7.69 µM (top of the series) unless noted. The procedure, abridged: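 Read-out: CCF4 FRET ratio (460 nm/530 nm) after 1 h RT dye loading, used for %activity and AC50 from titration series. Cells: Jurkat NFAT-β-lactamase/M1 line, treated with compound plus 1 uM carbachol for 5 h, 37 °C.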

The target in test [3] is Glucocorticoid receptor (Homo sapiens) (UniProt P04150). As to the kind of experiment: GR-GFP Redistribution (AID 450;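 active = compounds whose dose series gives a full or clear partial fitted curve of increased nuclear translocation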; note: potency is the fitted concentration of half-maximal effect). Conditions: U2OS GR-GFP nuclear translocation, laser cytometry, 2 h.
Chain of Glucocorticoid receptor (Homo sapiens) (P04150 whole entry, looked up): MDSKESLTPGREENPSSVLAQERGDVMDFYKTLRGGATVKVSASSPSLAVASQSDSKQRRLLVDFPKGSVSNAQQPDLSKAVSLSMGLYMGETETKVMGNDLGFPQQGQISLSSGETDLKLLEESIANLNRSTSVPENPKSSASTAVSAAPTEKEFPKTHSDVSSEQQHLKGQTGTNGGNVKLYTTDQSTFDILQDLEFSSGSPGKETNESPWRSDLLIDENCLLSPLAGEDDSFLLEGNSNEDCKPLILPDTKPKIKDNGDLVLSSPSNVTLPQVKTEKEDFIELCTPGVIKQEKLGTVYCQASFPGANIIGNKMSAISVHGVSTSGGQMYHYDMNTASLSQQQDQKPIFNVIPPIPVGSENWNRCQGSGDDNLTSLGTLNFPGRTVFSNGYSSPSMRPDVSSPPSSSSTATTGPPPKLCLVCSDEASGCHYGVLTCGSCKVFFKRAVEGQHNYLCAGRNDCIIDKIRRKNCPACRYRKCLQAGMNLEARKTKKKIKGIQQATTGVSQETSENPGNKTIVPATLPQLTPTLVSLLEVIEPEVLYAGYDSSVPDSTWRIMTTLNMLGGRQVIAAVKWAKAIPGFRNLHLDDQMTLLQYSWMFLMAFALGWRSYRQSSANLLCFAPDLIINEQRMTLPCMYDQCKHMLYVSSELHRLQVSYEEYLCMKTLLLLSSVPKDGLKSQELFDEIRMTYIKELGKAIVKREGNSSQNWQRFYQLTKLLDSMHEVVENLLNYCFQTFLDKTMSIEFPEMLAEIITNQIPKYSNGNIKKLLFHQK
The target is the same in test [4]. The test is described as follows: GR-EFC Redistribution (AID 451; calls by dose curve; note: potency is the fitted concentration of half-maximal effect). Conditions: CHO-K1 GR-EFC translocation, beta-gal luminescence, 2 h. An outline of the steps:
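Translocation of GR-ED fusion to nuclear EA restores b-gal, read by luminescence after 1 h room-temperature detection. Engineered CHO-K1 biosensor cells, 1,000/well, exposed 2 h at 37 C to titrations up to 46 uM final.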

In test [5] the target is Ubiquitin carboxyl-terminal hydrolase 1 (Homo sapiens) (UniProt O94782). The test is described as follows: Inhibitors of USP1/UAF1: Pilot qHTS (AID 504865; active = well fitted inhibition curve with a large enough effect; note: nearly all actives have a fitted effect of over 35% in size; note: potency is the fitted concentration of half-maximal effect;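 for activity change, negative = inhibition: rhodamine fluorescence freed from ubiquitin-rhodamine substrate followed over time; top concentration of the series differs between compounds; % is set by controls: 0 for no effect and ±100 for the full control effect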). An outline of the steps:
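1nM USP1/UAF1 + cpd, 15 min RT; start w/ Ub-Rho 150nM final; kinetic FL 480/540 nm, 6 reads q60 s. Buffer 50mM HEPES pH 7.8, 0.5mM EDTA, 1mM TCEP, 0.01% Tween-20, 0.1 mg/ml BSA.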
(In general: qHTS replaces the single test concentration by a dilution series.)

The target of test [6] is Mitogen-activated protein kinase 10 (Mus musculus) (UniProt Q61831). As to the kind of experiment: JNK3 AlphaScreen Assay (AID 530).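 Note: kinase came from lysate of stimulated human HepG2 cells; signal reports phosphorylation of biotinylated GST-cJun 1-79 at Ser73 with 10 µM ATP; % is set by controls: 0 for no effect and ±100 for the full control effect.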 The procedure, abridged:
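Compound titrations were preincubated 15 minutes at room temperature with substrate, antibody and pre-activated JNK3-containing HepG2 lysate. Reactions were started with 10 uM ATP and stopped with EDTA-containing bead buffer for AlphaScreen detection.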
A general note: Bead proximity is the source of the signal in Alpha formats.

Chain of Ubiquitin carboxyl-terminal hydrolase 1 (Homo sapiens) (O94782 whole entry, looked up): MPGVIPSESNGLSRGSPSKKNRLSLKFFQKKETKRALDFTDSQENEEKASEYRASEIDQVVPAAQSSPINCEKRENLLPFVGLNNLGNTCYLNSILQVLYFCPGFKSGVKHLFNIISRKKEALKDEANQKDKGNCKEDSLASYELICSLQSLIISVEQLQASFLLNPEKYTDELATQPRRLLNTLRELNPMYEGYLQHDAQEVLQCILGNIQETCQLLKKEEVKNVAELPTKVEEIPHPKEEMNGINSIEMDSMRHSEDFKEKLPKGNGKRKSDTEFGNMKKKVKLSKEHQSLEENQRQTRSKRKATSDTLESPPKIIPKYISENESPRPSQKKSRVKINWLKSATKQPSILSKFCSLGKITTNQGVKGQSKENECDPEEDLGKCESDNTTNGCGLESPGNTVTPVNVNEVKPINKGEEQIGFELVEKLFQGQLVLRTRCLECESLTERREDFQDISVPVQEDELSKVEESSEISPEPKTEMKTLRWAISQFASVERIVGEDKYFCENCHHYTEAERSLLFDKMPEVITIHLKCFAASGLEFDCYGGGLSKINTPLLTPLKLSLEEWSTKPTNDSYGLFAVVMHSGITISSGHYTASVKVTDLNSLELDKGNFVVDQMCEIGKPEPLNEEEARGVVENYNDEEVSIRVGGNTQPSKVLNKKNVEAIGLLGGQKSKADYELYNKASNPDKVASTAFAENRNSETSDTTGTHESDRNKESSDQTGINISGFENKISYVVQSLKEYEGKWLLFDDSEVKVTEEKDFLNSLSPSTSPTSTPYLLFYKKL

Take `N#Cc1ccccc1-c1ccc2ncnc(NCc3cccnc3)c2c1`: the activity change, negative = inhibition in test [1] was -14.7%; in test [2], 17.5%. Also, the Potency in test [3] and in test [4] was greater than 46 µM throughout. The Potency entry in test [5] is “inactive”.

In the case of `Cc1cnc(CNc2ncnc3ccc(-c4ccccc4Cl)cc23)cn1`, the activity change, negative = inhibition in test [1] was 14.6%; in test [2] it was 7.91%. The Potency in test [3] and in test [4] was greater than 46 µM each time. The Potency entry in test [5] was “inactive”.

Turning to `CN(C)c1ncnc2ccc(-c3cccc(NS(C)(=O)=O)c3)cc12`, the activity change, negative = inhibition in test [1] is -26.5%. The Potency in test [3] and in test [4] was greater than 46 µM throughout. Moreover, the Potency entry in test [6] and in test [5] was “inactive” throughout.

Consider `COCCn1c(=O)c(-c2cccc(C#N)c2)nc2cnc(Oc3cccc(Cl)c3)nc21`, for which the values for the activity change, negative = inhibition in test [1] and in test [2] were -5.9% and -4.85%, respectively. For the same molecule, the Potency in test [3] was greater than 9.22 µM; in test [4] it was greater than 46 µM. Also, the Potency entry in test [6] and in test [5] was “inactive” each time.

As to `CN(C)c1ccc(-c2nccc(NCc3cccs3)n2)cc1`, in test [1], the activity change, negative = inhibition is -18.4%. Besides, the Potency in test [3] and in test [4] was greater than 46 µM each time. Also, the Potency entry in test [6] and in test [5] was “inactive” each time.

On to `CCNc1ncc2nc(-c3ccccc3)c(=O)n(CCC#N)c2n1`, for which the values for the activity change, negative = inhibition in test [1] and in test [2] were -3.6% and 27.9%, respectively. For the same molecule, the Potency in test [3] is greater than 9.22 µM; in test [4], greater than 46 µM. In addition, the Potency result in test [6] and in test [5] was “inactive” throughout.

Take `COc1ccccc1-c1nccc(NCc2cccs2)n1`: the activity change, negative = inhibition in test [1] was 15.8%; in test [2], -12.7%. Further, the Potency in test [3] and in test [4] was greater than 46 µM each time. Moreover, the Potency result in test [6] is “inactive”.

In the case of `COc1ccccc1CNc1ncnc2ccc(-c3cccc(NS(C)(=O)=O)c3)cc12`, the activity change, negative = inhibition in test [2] is 24.7%. The Potency in test [3] and in test [4] was greater than 46 µM in each case. Moreover, the Potency entry in test [6] and in test [5] was “inactive” each time.

In the case of `COc1cccc(Nc2ncc3ncc(=O)n(CCC#N)c3n2)c1`, the activity change, negative = inhibition is -26.1% in test [1] and -0.673% in test [2]. Besides, the Potency in test [3] is greater than 9.22 µM; in test [4], greater than 46 µM. In addition, the Potency result in test [6] and in test [5] was “inactive” each time.

`O=c1c(CCc2ccccc2)nc2cncnc2n1Cc1ccccc1`: in test [2], the activity change, negative = inhibition was -4.57%. Moreover, the Potency in test [3] and in test [4] was greater than 46 µM each time. In test [5], the Potency result was “inactive”.

Take `O=c1c(-c2cccc(F)c2)nc2cncnc2n1Cc1ccc(F)cc1`: the values for the activity change, negative = inhibition in test [1] and in test [2] were -9.74% and -4.79%, respectively. In addition, the Potency in test [3] was greater than 9.22 µM; in test [4], greater than 46 µM. The Potency entry in test [6] and in test [5] was “inactive” throughout.

Consider `CN(C)c1ccc(-c2cc(N(C)Cc3ccco3)ncn2)cc1`, for which the activity change, negative = inhibition in test [1] was -23.1%; in test [2], 3.68%. Besides, the Potency in test [3] and in test [4] was greater than 46 µM each time. Besides, the Potency entry in test [6] and in test [5] was “inactive” in each case.

On to `COCCn1c(=O)c(-c2cccs2)nc2cnc(N3CCNCC3)nc21`, for which the Potency in test [4] was greater than 46 µM. Also, the Potency result in test [6] and in test [5] was “inactive” each time.

Turning to `COc1ccc(CNc2cc(-c3cccc(NS(C)(=O)=O)c3)ncn2)c(OC)c1`, the activity change, negative = inhibition in test [2] is -10.4%. The Potency in test [3] and in test [4] was greater than 46 µM each time. The Potency entry in test [6] and in test [5] was “inactive” throughout.

Turning to `COCCn1c(=O)c(-c2cc(F)cc(F)c2)nc2cnc(N3CCN(C)CC3)nc21`, the activity change, negative = inhibition in test [1] is 19.3%. In addition, the Potency in test [3] is greater than 9.22 µM; in test [4] it was greater than 46 µM. Moreover, the Potency entry in test [6] and in test [5] was “inactive” in each case.

Turning to `COc1cccc(Nc2ncc3ncc(=O)n(Cc4ccc(F)cc4)c3n2)c1`, the activity change, negative = inhibition in test [1] is -28.1%; in test [2], -8.23%. Further, the Potency in test [3] was greater than 9.22 µM; in test [4], greater than 46 µM. Further, the Potency result in test [6] and in test [5] was “inactive” throughout.

Consider `Clc1ccccc1-c1ccc2ncnc(NCCN3CCOCC3)c2c1`, for which the activity change, negative = inhibition in test [2] was 13.8%. The Potency in test [3] and in test [4] was greater than 46 µM each time. The Potency result in test [6] and in test [5] was “inactive” each time.

Regarding `c1cncc(CNc2nc(-c3cccnc3)nc3ccccc23)c1`, the activity change, negative = inhibition in test [1] is -12.9%; in test [2], -15.2%. In addition, the Potency in test [3] and in test [4] was greater than 46 µM each time. The Potency entry in test [5] was “inactive”.

As to `CCNc1ncc2ncc(=O)n(Cc3ccc(F)cc3)c2n1`, the results for the activity change, negative = inhibition in test [1] and in test [2] were -23.6% and 3%, respectively. Further, the Potency in test [3] is greater than 9.22 µM; in test [4] it was greater than 46 µM. In addition, the Potency result in test [6] and in test [5] was “inactive” in each case.

`COc1ccccc1CNc1ccnc(-c2cccnc2)n1`: the activity change, negative = inhibition is -7.12% in test [1] and -4.87% in test [2]. Further, the Potency in test [3] and in test [4] was greater than 46 µM in each case. Besides, the Potency result in test [6] and in test [5] was “inactive” in each case.

Turning to `c1ccc(CNc2nc(-c3cccnc3)nc3ccccc23)cc1`, the activity change, negative = inhibition was -20.2% in test [1] and -17.2% in test [2]. Further, the Potency in test [3] and in test [4] was greater than 46 µM throughout. Besides, the Potency entry in test [6] was “inactive”.

Take `COc1cccc(-c2nc(NCc3cccnc3)c3ccccc3n2)c1`: the activity change, negative = inhibition in test [1] is -1.11%; in test [2], 27.1%. Further, the Potency in test [3] and in test [4] was greater than 46 µM throughout. In addition, in test [6], the Potency result is “inactive”.

Consider `N#CCCn1c(=O)c(-c2cccc(C#N)c2)nc2cnc(Oc3cccc(Cl)c3)nc21`, for which the activity change, negative = inhibition in test [1] is -14.2%; in test [2], -6.45%. The Potency in test [3] was greater than 9.22 µM; in test [4] it was greater than 46 µM. In addition, the Potency result in test [6] and in test [5] was “inactive” throughout.

Take `COc1ccc(Oc2ncc3nc(-c4ccc(F)cc4)c(=O)n(C[C@H]4CCCO4)c3n2)cc1`: the activity change, negative = inhibition was -23.4% in test [1] and 0.101% in test [2]. Moreover, the Potency was greater than 9.22 µM in test [3] and greater than 46 µM in test [4]. Also, the Potency result in test [6] and in test [5] was “inactive” in each case.

For the molecule `CCNc1ncc2nc(C)c(=O)n(CCc3ccccc3)c2n1`, the activity change, negative = inhibition was -15.2% in test [1] and -12.8% in test [2]. For the same molecule, the Potency in test [3] is greater than 9.22 µM; in test [4] it was greater than 46 µM. In addition, the Potency result in test [6] and in test [5] was “inactive” in each case.

For the molecule `COCCn1c(=O)c(-c2cccc(C#N)c2)nc2cnc(OCc3ccccc3)nc21`, the activity change, negative = inhibition was -20.4% in test [1] and -5.35% in test [2]. Moreover, the results for the Potency in test [3] and in test [4] were greater than 9.22 µM and greater than 46 µM, respectively. Moreover, the Potency entry in test [6] and in test [5] was “inactive” in each case.

In the case of `Cn1c(=O)c(-c2ccccc2)nc2cnc(N3CCOCC3)nc21`, the values for the activity change, negative = inhibition in test [1] and in test [2] were -2.38% and 3.19%, respectively. For the same molecule, the figures for the Potency in test [3] and in test [4] were greater than 9.22 µM and greater than 46 µM, respectively. The Potency entry in test [5] is “inactive”.

Regarding `FC(F)(F)c1ccccc1-c1nc(NCc2cccnc2)c2ccccc2n1`, the activity change, negative = inhibition in test [1] was 5.72%; in test [2] it was 3.45%. Further, the Potency in test [3] was greater than 46 µM; in test [4], greater than 46 µM; in test [5], 12.6 µM (active). For the same molecule, the Potency result in test [6] was “inactive”.

In the case of `COc1ccc(-n2c(=O)c(-c3cccs3)nc3cnc(N4CCN(C)CC4)nc32)cc1`, the activity change, negative = inhibition was 8.48% in test [1] and 4.91% in test [2]. The Potency in test [3] was greater than 9.22 µM; in test [4], greater than 46 µM. The Potency entry in test [5] is “inactive”.
